Records with an inconclusive call do not appear. Values without a mark were called inactive. Active and inactive are the calls of the source. Calls come from the whole dose curve; as a rule, active = well fitted cell-killing curve with a large enough effect in the repeat runs; inconclusive = weak or mixed curves, or effect the other way; inactive = no such curve, though single readings can be large or run the other way.
Test: qHTS assay to identify small molecule antagonists of the glucocorticoid receptor (GR) signaling pathway - cell viability counter screen (AID 720693); note: nearly all actives have a fitted effect of over 55% in size
Details: GR-bla HeLa viability, CellTiter-Glo luminescence, 18 h, with 5 nM dexamethasone present; series mostly up to 58.5 µM
Description: National Center for Advancing Translational Sciences [NCATS]
NIH Chemical Genomics Center [NCGC]
U.S. Environmental Protection Agency [EPA]
National Institutes of Environmental Health Sciences [NIEHS]
National Toxicology Program [NTP]
U.S. Food and Drug Administration [FDA]
The Glucocorticoid receptor (GR) is one of the members of the nuclear receptor family of ligand-dependent transcription factors. GR plays a critical role in carbohydrate, protein and lipid metabolisms and programmed cell death. CellSensor GR-bla HeLa cell line (Invitrogen) contains a beta-lactamase reporter gene under the control of the glucocorticoid response element stably integrated into HeLa cells, a cervical cancer cell line that expresses glucocorticoid receptor. The activation of the reporter gene under culture conditions can be detected by fluorescence intensity. This cell line has been used to screen the Tox21 10K compound library and to identify the compounds that inhibit the GR signaling. The cytotoxicity of the Tox21 compound library against the GR-bla HeLa cell line was tested in parallel by measuring the cell viability using CellTiter-Glo assay in the same wells.
Tox21 Assay Protocol Summary:
The GR-bla HeLa cells were dispensed at 1500 cells/5 ul/well in 1536-well black wall/clear bottom plates using a Multidrop Combi (ThermoFisher Scientific, Waltham, MA) dispenser. After the assay plates were incubated at a 37 C/5% CO2 incubator for 4 hours, 23 nL of compounds dissolved in DMSO, positive controls or DMSO only was transferred to the assay plate by a pintool station (Kalypsys, San Diego, CA), followed by addition of 1 uL of dexamethasone (5 nM, final concentration in the well). The plates were incubated at 37 C for 18 hours. After 1 uL of LiveBLAzerTM B/G FRET substrate was added using a Flying Reagent Dispenser (Aurora Discovery, San Diego, CA), the plates were incubated at room temperature (RT) for 2 hours, and fluorescence intensity was measured by an Envision plate reader (PerkinElmer, Shelton, CT). After measurement of bla assay, 3 ul CellTiter-Glo (Promega, Madison, WI) was added to measure the cytotoxicity and the plates were then incubated at RT for 30 min. The luminescence was measured using a ViewLux (Perkin Elmer) plate reader.
% is set by controls: 0 for no effect and ±100 for the full control effect.

SMILES | outcome | viability change, negative = cytotoxic
CCC(=O)Nc1cccc(N)c1 | inactive | 
COc1ccc(N=[N+]([O-])c2ccc(OC)cc2)cc1 | inactive | 
C=CCOCC(O)CS(=O)(=O)O (stereo not given) | inactive | 
Cc1onc(-c2ccccc2)c1-c1ccc(S(N)(=O)=O)cc1 | inactive | 
O=C(O)C(O)[C@H](O)[C@@H](O)[C@H](O)[C@H](O)CO (stereo not given in full) | inactive | 
COC[C@H](c1ccc(C(F)(F)F)cc1)N1CCN(C2(C)CCN(C(=O)c3c(C)ncnc3C)CC2)C[C@H]1C | inactive | 
COc1cc(C)cc(O)c1 | inactive | 
CCCCC1CCCCC(=O)O1 (stereo not given) | inactive | 
CCCCCCCCCCC1CO1 (stereo not given) | inactive | 
OC/C=C/c1ccccc1 | inactive | 
C/C=C1\C(=O)C[C@H]2[C@@H]3CCC4=CC(=O)CC[C@]4(C)[C@H]3CC[C@]12C | inactive | 
CC(C)(O)c1ccccc1 | inactive | 
C1=C\CC/C=C\CC/C=C\CC/1 | inactive | 
CCCCC=O | inactive | 
O=C(O)CCNC(=O)c1ccc(N=Nc2ccc(O)c(C(=O)O)c2)cc1 | inactive | 
N#CCN(CC#N)CCN(CC#N)CC#N | inactive | 
C1COCCO1 | inactive | 
NC(=O)CCCCC1CCSS1 (stereo not given) | inactive | 
N#CCc1ccccc1[N+](=O)[O-] | inactive | 
CC(CCO)CCCC(C)(C)O (stereo not given) | inactive | 

SMILES | outcome | viability change, negative = cytotoxic
COc1cc(O)cc(O)c1 | inactive | 
NC(=O)Nc1nc2ccccc2[nH]1 | inactive | 
CCOC(=O)Nc1ccc2c(c1)N(C(=O)CCN1CCOCC1)c1ccccc1S2 | inactive | 
C=C(C)C(=O)NCCCN(C)C | inactive | 
Cc1ccccc1C(=O)O | inactive | 
O=C(O)c1ccccc1S | inactive | 
NS(=O)(=O)c1cc2c(cc1Cl)NC(CSCc1ccccc1)=NS2(=O)=O | inactive | 
O=C1OC(=O)c2cc([N+](=O)[O-])ccc21 | inactive | 
OCCCCCCO | inactive | 
CC(C)N1C(=O)c2ccccc2C1=O | inactive | 
CC(C)c1cccc(O)c1 | inactive | 
Cc1ccc(N)cc1[N+](=O)[O-] | inactive | 
CCCCCCCCCCCCCCCCCCOCC(O)CO (stereo not given) | inactive | 
Nc1[nH]c(=O)ncc1F | inactive | 
COC(=O)CCCCCCCCC(=O)OC | inactive | 
CO[Si](CCCNCCC[Si](OC)(OC)OC)(OC)OC | inactive | 
Cn1cnc2c(=O)[nH]c(N)nc21 | inactive | 
CC(C)=CC(=O)O | inactive | 
C=C(C)[C@@H]1CCC2=CC(=O)C[C@@H](C)[C@]2(C)C1 | inactive | 
NC(=S)Nc1cccc2ccccc12 |  | -9.87% [at 7.04 µM]

— PubChem BioAssay (Tox21)
